High-throughput results: PubChem, National Center for Advancing Translational Sciences (NCATS)
HP1b chromo inh: HTS for Inhibitors of HP1-beta Chromodomain Interactions with Methylated Histone Tails; hit rate 0.56% among 390,000; Chromobox protein homolog 1 (Homo sapiens), P83916; AlphaScreen HP1-beta / biotin-H3K9me3 peptide binding; Potency, µM (doses to about 114 µM), for inactives: at the highest dose activity change, negative = inhibition, hits mostly inhibitors; note: nearly all actives have a fitted effect of over 70% in size
Target sequence (P83916 whole entry, looked up): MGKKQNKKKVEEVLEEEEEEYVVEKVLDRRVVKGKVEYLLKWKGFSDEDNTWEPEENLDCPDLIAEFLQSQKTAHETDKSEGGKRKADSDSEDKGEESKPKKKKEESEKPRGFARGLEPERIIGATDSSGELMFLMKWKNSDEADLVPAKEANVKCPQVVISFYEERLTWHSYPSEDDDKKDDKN
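HP1-beta protein (50 nM final) preincubated 30 min at room temperature with biotinylated H3(1-18)K9me3 peptide (50 nM) in PBS pH 7.4, 0.01% Tween-20, then compound added for 30 min. AlphaScreen streptavidin donor/nickel chelate acceptor beads (10 ug/mL final), 30 min dark, luminescence read.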
12-LOX inh: Primary qHTS assay for inhibitors of human arachidonate 12S-lipoxygenase (ALOX12): Round 2. Polyunsaturated fatty acid lipoxygenase ALOX12 (Homo sapiens), P18054. purified 12hLO, xylenol orange hydroperoxide absorbance. Potency, µM (titrated, usually from 108 µM), for inactives: at the top dose activity change, negative = inhibition, hits mostly inhibitors. hit rate 1.1% among 580,000. AID 1671190, 2021; note: % is set by controls: 0 for no effect and ±100 for the full control effect
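Purified human 12hLO at 150 nM in 25 mM Hepes, 0.01% Triton X-100, pH 7.0, preincubated 15 min at room temperature with compound. Reaction started with 40 uM arachidonic acid, 30 min at room temperature. Hydroperoxide measured by Fe-xylenol orange, 573/405 nm absorbance ratio.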
JMJD2A Tudor: qHTS Assay for Inhibitors of JMJD2A-Tudor Domain. AlphaScreen JMJD2A-Tudor / H3K4me3 peptide binding. Potency, µM (titrated, usually from 114 µM), inactives show at the highest dose activity change, negative = inhibition, actives largely listed as inhibitors. hit rate 4.4% among 390,000. AID 504339, 2011; note: % is set by controls: 0 for no effect and ±100 for the full control effect; nearly all actives have a fitted effect of over 50% in size
BAZ2B block: qHTS Assay for Inhibitors of BAZ2B; hit rate 4.4% among 360,000; Bromodomain adjacent to zinc finger domain protein 2B (Homo sapiens), Q9UIF8; AlphaScreen BAZ2B-H3K14Ac peptide displacement; Potency, µM (top dose mostly 114 µM), inactives show at the top dose activity change, negative = inhibition, usual class: inhibitors; note: % is set by controls: 0 for no effect and ±100 for the full control effect; nearly all actives have a fitted effect of over 60% in size
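BAZ2B (50 nM) with biotin-H3(5-23)K14Ac peptide (50 nM) in PBS pH 7.4, 0.01% Tween-20, preformed 30 min, then compound 30 min at room temperature; top concentration 110uM. AlphaScreen streptavidin donor/nickel chelate acceptor beads (10 ug/mL final), 20 min dark, signal read.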
G9a block: qHTS Assay for Inhibitors of Histone Lysine Methyltransferase G9a. AID 504332, 2011. Histone-lysine N-methyltransferase EHMT2 (Homo sapiens), Q96KQ7. hit rate 8.8% among 350,000. G9a H3K9 monomethylation, AlphaScreen, 2 h. Potency, µM (highest dose often 102 µM), for inactives: top-dose activity, negative = inhibition, hits mostly inhibitors; note: % is set by controls: 0 for no effect and ±100 for the full control effect; nearly all actives have a fitted effect of over 75% in size
Target sequence (Q96KQ7 913-1193 limits assumed): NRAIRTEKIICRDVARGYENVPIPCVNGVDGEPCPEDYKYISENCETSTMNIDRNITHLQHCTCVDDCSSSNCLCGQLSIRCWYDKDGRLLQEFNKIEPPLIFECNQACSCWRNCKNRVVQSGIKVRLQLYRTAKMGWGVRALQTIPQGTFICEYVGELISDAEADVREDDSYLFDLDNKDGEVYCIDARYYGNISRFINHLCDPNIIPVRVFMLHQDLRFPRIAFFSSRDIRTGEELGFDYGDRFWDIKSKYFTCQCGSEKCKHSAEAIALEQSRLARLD
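G9a (20 nM) was preincubated 15 min with compound, then reacted 2 h at room temperature with 500 nM biotin-H3K9 peptide and 20 µM SAM. Monomethyl-H3K9 detected by AlphaScreen using anti-H3K9me1 antibody.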
Sfp PPTase inh: qHTS Assay for Inhibitors of Bacillus subtilis Sfp phosphopantetheinyl transferase (PPTase) | 4'-phosphopantetheinyl transferase ffp (Bacillus subtilis), Q9F4F7 | Biochemical Sfp PPTase activity, qHTS | Potency, µM, without a hit: largest response in the series, negative = inhibition, actives largely listed as inhibitors | hit rate 3.5% among 310,000;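 note: the enzyme is Sfp with the accession as filed and its product quenches rhodamine fluorescence; 0% = enzyme reaction without inhibitor and -100% = no enzyme wells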
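Reaction rates are the 30-min fluorescence difference (ex 525, em 598 nm) in wells containing 15 nM Sfp, 5 uM rhodamine-CoA and 12.5 uM BHQ-2-YbbR at pH 7.6 with 10 mM MgCl2.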
Numbers without * were called inactive; ? = inconclusive; . = no result given; ! = a repeat was not active; [ ] = remark or other dose. Most compounds without a hit are left out; they make up all but 8.7% or so of the library. Calls come from the whole dose curve; as a rule, active = well fitted curve in the direction sought with a large enough effect; inconclusive = small, poorly fitted or top-dose-only effect, or another doubt; inactive = no such curve, though single readings can be large; an effect the other way counts as inactive or inconclusive. Potency is the fitted concentration of half-maximal effect.

SMILES | HP1b chromo inh | 12-LOX inh | JMJD2A Tudor | BAZ2B block | G9a block | Sfp PPTase inh
COc1ccc(C(=O)CSC2=NS(=O)(=O)c3cc(Cl)ccc3N2)cc1 | 25% | ? | -12% | 9% | 56µM* | .
CC1CCCC(NC(=O)C2N(CCCN3CCCC3)C(=O)C3C(C(=O)Nc4ccc(Cl)cc4)C4C=CC32O4)C1C (stereo unspecified) | -15% | 15% | -11% | -15% | -1%[12.7 µM] | 7%
O=C(c1cc2ccccc2oc1=O)N1CCN(c2ccccc2)CC1 | . | 14% | . | . | . | .
O=[N+]([O-])c1ccccc1/C=N/NC1=NCCN1 | 10% | 0% | -1% | . | . | .
O=S(=O)(c1ccccc1)c1nc(-c2ccc(Cl)cc2)oc1NCCCN1CCOCC1 | -21% | -32% | ? | -7% | 45µM* | .
CC(C)c1ccc(NC(=O)CSc2ncccc2C(=O)Oc2cccc([N+](=O)[O-])c2)cc1 | 16%[57 µM] | ? | -14% | 7% | 50µM* | -20%
CCCCN1CC2([N+](=O)[O-])C=CC(=O)C([N+](=O)[O-])(C1)C2CC(=O)c1ccccc1 (stereo unspecified) | 17% | -30% | -9% | -6% | 45µM* | 11%
COc1ccccc1OCc1ccc(C(=O)N2CCN(C(=O)c3ccco3)CC2)cc1 | 1% | -2% | -26% | 3% | 45µM* | -23%
Cc1nc(CC(=O)NCc2ccc3[nH]c(-c4ccc(F)cc4)c(C)c3c2)cs1 | . | 59% | . | . | . | .
COCCOc1ccnc(-c2noc([C@@H]3CCCN3Cc3cccc(OC(F)(F)F)c3)n2)c1 | . | 57% | . | . | . | .
O=C(O)CSc1c(Cl)cccc1Cl | . | -30% | . | . | . | .
CC(C)CNc1ccc2c(n1)C(C)(C(=O)Nc1cccnc1)CN(Cc1ccccc1)C2 (stereo unspecified) | . | 23%[176 µM] | . | . | . | .
O=C1N/C(=C/c2ccc(N3CCOCC3)o2)C(=O)N1c1cccc(Cl)c1 | 1% | ? | -35% | -23% | ? | 8.9µM*
Cc1ccc(/C(O)=C2\C(=O)C(=O)N(CC(C)O)C2c2cccc(F)c2)cc1 (stereo unspecified) | 27% | 18µM* | ? | 8% | 29%[59 µM] | 13%
CCc1nc2ccccc2c(NC(=O)CNC(C)(C)C)c1C | . | -81% | . | . | . | .
COC(=O)COc1cccc(N)c1 | . | 13µM* | . | . | . | .
N#Cc1ccccc1S(=O)(=O)N[C@H]1CO[C@H]2[C@@H]1OC[C@@H]2n1nnnc1-c1ccc2c(c1)OCO2 | . | 25% | . | . | . | .
COCCCNC(=O)C(NC(=O)c1ccccc1C)C1CCN(C(=O)c2ccc(F)cc2)CC1 (stereo unspecified) | . | 14% | . | . | . | .
CC(=O)N1CCN(c2ccccc2NC(=O)c2ccc(-c3cccc([N+](=O)[O-])c3)o2)CC1 | 25% | 20% | -20% | -29% | ? | -6%
CC(C)[C@H](NC(=O)[C@@H]1Cc2ccccc2CN1)C(=O)NC1CCCCC1 | 41% | -10% | 2% | -15% | -20% | 1%
CC(C)CC(=O)N1CCCCCC1CN1CCOCC1 (stereo unspecified) | . | 12% | . | . | . | .
O=C(CCC1CCCC1)N1CCC2(CC1)CC(N(C(=O)c1ccccc1)C1CC1)CCO2 (stereo unspecified) | . | -8% | . | . | . | .
COC(=O)c1ccc(C2c3c(oc4ccccc4c3=O)C(=O)N2c2nc(C)c(C(=O)OC)s2)cc1 (stereo unspecified) | 10% | ? | -18% | -12% | ? | .
Cc1ccc(NNC(=O)c2sccc2Cl)c(C)c1 | 10% | . | ? | . | . | .
O=C(Nc1ccc(Cl)cc1)N1CCc2ccccc2C1 | 45% | -14% | 18% | ? | ? | 79µM*
SMILES | HP1b chromo inh | 12-LOX inh | JMJD2A Tudor | BAZ2B block | G9a block | Sfp PPTase inh
COc1cc(NC(=O)Cn2ccn3nc(-c4ccccc4)c(CO)c3c2=O)cc(OC)c1OC | . | 1% | . | . | . | .
CC(=O)C1=C(C)NC(SCC(=O)c2ccc(Cl)c(Cl)c2)=C(C#N)C1c1ccco1 (stereo unspecified) | 19% | ? | ? | . | ? | 3.5µM*
COc1ccc(/C=C2\Oc3cc(OS(C)(=O)=O)ccc3C2=O)c(OC)c1 | . | -18% | . | . | . | .
CCOc1ccc(NC(=O)CSC2=C(C#N)C(c3ccccc3Cl)C(C(C)=O)=C(C)N2)cc1 (stereo unspecified) | . | 32µM* | . | . | . | .
O=C(c1cccc([N+](=O)[O-])c1)N1CCCC(C(=O)N2CCCCC2)C1 (stereo unspecified) | 26% | 26% | -15% | -13% | 2% | 8%
CCOC(=O)C1CCN(Cc2nc3ccc(Cl)cc3n2CCO)CC1 | 14µM* | ? | 1.1µM* | 45µM* | ? | ?
CC(=O)Nc1ccc(-c2sc(Nc3cccc4ccccc34)n[n+]2-c2ccccc2)cc1 | 23% | ? | -33% | ? | 45µM* | -24%
COc1ccc(N=Cc2c(O)ccc3ccccc23)cc1 | 82% | ? | 35% | -20% | 0.79µM* | ?
COc1ccc(Cl)cc1N(CC(=O)N1CCc2ccccc2C1)S(C)(=O)=O | . | 12% | . | . | . | .
CC1CCN(c2oc(-c3cccs3)nc2S(=O)(=O)c2ccc(Cl)cc2)CC1 | ? | -23% | ? | ? | 7.9µM* | .
Cc1nc2nc(SCC(=O)NCCCN3CCCCCC3)nn2c(C)c1Cc1ccccc1Cl | 17% | 0% | ? | -29% | 79µM* | -15%
COc1ccccc1N=Nc1c(O)[nH]c2ccc(Br)cc12 | -2% | 0% | 45µM* | 3% | -10% | 7%
CCN(c1ccc(OC)cc1)S(=O)(=O)c1nnc(NC(=O)COc2ccc(F)cc2)s1 | 13% | 25% | 35µM*! | -26% | -50% | 3%
CC(C)NC(=O)NC1CCCc2c1cnn2-c1ccc(F)cc1F (stereo unspecified) | . | 6% | . | . | . | .
COc1ccc(NC(=O)CCC(=O)Nc2nnc(C3CCCCC3)s2)c(OC)c1 | 27% | -1% | -10% | -11% | 71µM* | ?
CC(=O)Nc1ccc(-n2c(CCC(=O)O)ccc2-c2ccc(C)cc2)cc1 | -5% | -26% | -31% | -32% | 14µM* | .
